# Results taken from PubChem BioAssay AID1347426 (Functional Genomics Laboratory (NCATS/FGL), 2020).
# Among all 31,000 sequences or so, about 1,400 (4.5%) were called active. This is one part of a sample in which actives are shown more often than they occur. A number with no mark means an inactive call.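 How the source made its calls: active means median seed-adjusted z-score above 1 or below -1; inactive means the rest.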
# Assay: Novel Modifiers of Survival Motor Neuron (SMN) Protein: Gene Identification via Genome-wide siRNA Screen;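 further: luminescence tracks full-length SMN protein made from the SMN2 reporter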
# Conditions: HEK293T SMN2-luciferase reporter, siRNA knockdown, 72 h; actives lie on both sides
# How it was run: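 Steps: spot 1 pmol siRNA, add Lipofectamine RNAiMax in serum-free DMEM, seed HEK293T SMN2–luciferase reporter cells; incubate 72 h at 37 °C; add ONE-Glo; normalize luminescence to control siRNA, log10, MAD. Candidates: |MAD| > 1.0.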
row,Sequence,median seed-adjusted z-score
1,CAGCUGCUAUCAGAACGGATT against APBA2,1.66 (active)
2,CAACCAGACUAUUCGGACATT against PPP1R10,1.41 (active)
3,GUCCUGAAGUCACUCCGAUTT against FUT10,-0.629
4,GAUUAGAUCUAAACAAUCUTT against TTRAP,-0.33
5,CAGAGUAUGUAAAUAGACATT against CAPRIN1,1.36 (active)
6,AGAGGAGAGUGGAAUUCCATT against ARID3C,-1.32 (active)
7,GGAGAUACCUGGUCUCUUUTT against ADAM21,0
8,GGCUUCUACUGGUGUCUGATT against PIGR,-0.35
9,GCCUCCCAGAUGAUCGUCATT against SLC6A13,0.267
10,GACAAAUGUUUGGUCAAUUTT against A2BP1,1.17 (active)
11,GAAUUGGACUGGAUGCUAATT against DGKK,0
12,GCGACUACCUGUUUCAACATT against PELO,0.394
13,UCCCUUACAUGUCACCAAATT against ZMIZ2,-0.27
14,AGGACGGUGCAGUACAGAATT against ZBTB46,0.0546
15,GGAGGAAUCUCGAAUGCGATT against CNOT1,1.2 (active)
16,GAAGUGUUAUGUAAGGAGATT against EPHX2,0
17,CCCUUUUCUUUAUCCCUGATT against IL9R,-1.33 (active)
18,GCAUUGAUCCUCAGAGUAATT against PTPRU,0
19,GGAAUUUAAGUGAUAGUGATT against CPEB2,-0.00928
20,GAAUCAACUUUGCCGUGUUTT against SHMT2,-0.0453
21,GUAUGUCACCUAUCACUGUTT against SLC25A38,0
22,AGCUCAAGAAGUACACCAATT against CHST12,0

row,Sequence,median seed-adjusted z-score
1,GGGAGGUAGUAAUCCUACATT against PPP1R12B,0.416
2,GGAGGUUCAGAAGCACCUATT against PACSIN2,0.73
3,CGCAAAAGGCUACCACGAATT against CD300LF,-0.264
4,CCAGUUCUUUAGGAUCUAUTT against GPR141,-0.777
5,UGUUGUACCUCUAAUGUCATT against GPR172B,0.184
6,GCCUAGGAGCGAGGACUUATT against DNAJC30,0.329
7,CAUUGAGAAUAAUAACAGATT against PPP3CA,0.74
8,CAAGGUCUCCUGUGCUGAATT against MYOG,-0.0972
9,CAUGGACGAGAUCAAGGAATT against AGXT,0.017
10,CUCCUUCCCGGAUGAUUUATT against KLF17,-0.131
11,AGUUUCAUUUCAAUAAGUATT against HOXD1,0.144
12,GGAUUUCGAUUGCAUCAUUTT against LGI1,-0.19
13,GUGGUCACUUGGUUCCAGATT against LBX2,0.538
14,AGAACUUUGUGCACCGUGATT against ZAP70,-0.674
15,GCCCAGGAAAGAUAAGGCATT against PTH1R,-0.521
16,GCCUAGAGGACUACAAGAATT against FZD8,-0.177
17,CAACGACAGCAGUCCCAUUTT against EGR1,0.0836
18,GCAGCAUCAAUGUCUGGAATT against SLC6A8,-0.0673
19,GGGAAUGACUGGAAGACGATT against TTF1,1.76 (active)
20,ACAAGUUCUUGGAGCCUUATT against ATP1B2,-0.185
21,GCGUGACAGUGAUCCUGUATT against SLC27A5,0.441
22,AGAUCGACAAGAUGCAAGATT against FOXN1,0.226

row,Sequence,median seed-adjusted z-score
1,GGAUAUCAACUUAUUAGAUTT against XPO1,1.12 (active)
2,GGUAAAGGGAAGUAACUAUTT against SLC2A13,-0.0451
3,GGACUUACCUCAAUCAGAUTT against ZDHHC13,-0.381
4,GGACUGAGCUUCUCAAUGUTT against FOLR1,-1.31 (active)
5,CAUCAGAUCUUGAUCAGUUTT against NKTR,-1.1 (active)
6,GAAACUCUCUUCAAGUCUATT against CKB,-0.236
7,GGCUCCUUAUAUGACUAUUTT against ACVR1C,-0.0005
8,CAGCAUUCUUUAUCUCGUATT against FZD3,-0.0208
9,GCAUCUCAUCGGAAGAGGATT against MAP3K12,-0.6
10,GAAAGGCAGUUUUCGUAAATT against NXF3,0.672
11,GUAUGGAGAUCUCUACGGATT against RYR3,0
12,CAAUGGAUCGGCUUCCUUATT against ADRA2B,0.00853
13,CGUCUAUACUUACAAGCUUTT against SF3B3,-2.53 (active)
14,CAAUUUUGCAGGCAACUUUTT against SCYE1,0.437
15,CACUACUAAAAACCUAAAATT against EFHD2,0.874
16,GUAUCAUGCCCAUCUGAAATT against ZMAT4,-0.0468
17,GAGAAAAAGCGGAUCAAGATT against GRK6,-0.862
18,GGAUUCCCUUCAAGAUAUATT against NUCB2,0.45
19,GCUUUGCAGUGAAUAUCGATT against SPINK5,0.26
20,AGACACCCUUUGGACCACATT against ZFAND2A,0
21,CAGCUAUAAUCGUUUAUGATT against RAB22A,0.321
22,CCAUCAACACUGAAUUGCATT against SEC22B,-0.106

row,Sequence,median seed-adjusted z-score
1,GGCCGAAUUUAUAAAGGAATT against CHI3L1,0.145
2,GCAGCUUAGGAACAGCAGATT against THOC4,-1.54 (active)
3,CAAGUACCCUGAUAGAGUUTT against ABHD4,-0.054
4,AAAGAAUGCGUGCUUUUAATT against RABGGTA,-0.0601
5,AAACAACUCGAUUUCGAAATT against PCDHB13,-0.293
6,GCACAGGCAUCAUCGGGAATT against SGSH,0.383
7,CAGAGAACCUUCAAGUUAATT against ZNF239,-0.191
8,AGAGUGUGCCGGUUACCCATT against CD8B,0.174
9,GACCGUUUAAUGAAGCUUUTT against SPTLC2,0
10,GCAUCAGGUGAACAUCAAATT against TRIM16,0.345
11,GCCUUGAUGCUGAUCAUCATT against MEP1B,1.46 (active)
12,CACUGUAACGACUUCCUUATT against CCIN,0.0472
13,GGAUCAAGCUCACAAGGGATT against WDR36,0.00836
14,GUAUCGCAUUUCUACAGCATT against SAMHD1,-1.33 (active)
15,AAAGUGGAUUGCACACAGATT against TGFB1I1,0.887
16,GGGCGGUCAUGGUUUUGAATT against CHST13,-0.447
17,CGAAUGACAAGUGAUCUAATT against MDH1B,-1.13 (active)
18,CCUCAUUUGUCUACACCAUTT against RAD51L1,0
19,GGCUGUCCGACUCAACAUATT against SIGLEC12,0.226
20,AGAUGAAGCUGCAAGUGUATT against COX10,0.339
21,GGCUCUACGGUUUCAAGAUTT against CSNK2B,-1.62 (active)
22,GCCGGUGCUUUAUCUCAUUTT against GPR87,0.237

row,Sequence,median seed-adjusted z-score
1,CGUGUUAGUGAAUAAAGUATT against ZNF771,0.108
2,CACUAGAAAUAACAAUGGATT against TMPRSS11D,-0.0643
3,GCACAGACCUGGUGUGGAATT against NECAB2,-0.286
4,CAUUAGCAGAUAUACUAUUTT against EEF1E1,-1.45 (active)
5,GGACAGCUACGUGAAGAUUTT against PAK6,-0.57
6,GCAGAGACCUACAAAAAGATT against RCN3,-2.44 (active)
7,CGCUGAAACACGUCCAUUUTT against CHAD,0
8,GGAUAGUUUUUCGAAUUAATT against MYO9A,-0.567
9,CAUCGGUGCCCAGAAGUCATT against SSBP4,0.254
10,GCUCUAACCUCACUAAUCATT against ZNF256,0.00739
11,GACCUGGGCAGAUUCCAAATT against MMP9,-1.15 (active)
12,CGUUAUGCCUGGUCUCCUATT against SPPL3,0.652
13,CACCUGCUAUGUUACGGGATT against BAT2,0.0889
14,CGUUCGACCUGAUCGCAAATT against ODZ2,-0.0233
15,CAAGGACACUUCAUCGUGATT against AVPR2,-0.262
16,GAGCCACACUUUCAAGUAATT against CRIP1,-0.622
17,AGAACUGCGUGACUAUACATT against ZNF417,0.0205
18,GGUCAACGAUGACAACCGATT against ITGB4,-0.226
19,ACAUCUGCCUGAUCUCAUATT against INDO,0.0511
20,GCAGAUCACAUGAAGAGAATT against DHX38,-0.723
21,CUACUACUUUAAUCCCUAATT against FDFT1,-0.143
